Measured values reported in PubChem BioAssay (Tox21).
Where “and” joins values, the source holds several entries; their conditions need not be identical. Identical values can stand only once. Results filed as inconclusive are left out. Entries that show only a call come without a potency. More than one record can exist for a structure, and the calls need not agree. Calls of active or inactive are those of the source. Unless noted, calls follow the shape of the full dose curve.

Columns and labels:
[1] = Nuclear factor erythroid 2-related factor 2/antioxidant responsive element (Nrf2/ARE) small molecule agonists: qHTS cell viability counter screen in human keratinocytes (AID 1919968; active = well fitted curve in the direction sought with a large enough effect in the repeat runs; an effect the other way counts as inactive or inconclusive; also: nearly all actives have a fitted effect of over 55% in size; also: potency is read from the fitted curve at half-maximal effect)
How it was run: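 CellTiter-Fluor fluorescence, read 1 h after reagent, gave viability in the same wells as the ARE-luciferase assay. KeratinoSens cells (1,500/well) had 23 h compound exposure at 37 C/5% CO2 following 5 h plating.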

[2] = Nuclear factor erythroid 2-related factor 2/antioxidant responsive element (Nrf2/ARE) small molecule agonists: luciferase reporter gene qHTS assay in human keratinocytes (AID 1919969); also: nearly all actives have a fitted effect of over 35% in size; also: potency is read from the fitted curve at half-maximal effect
[3] = biological target: Gonadotropin-releasing hormone receptor (Homo sapiens) (UniProt P30968); test: Human gonadotropin-releasing hormone receptor (GnRHR) small molecule agonists, calcium flux assay in GnRHR-HEK293 cells (AID 1920063); also: nearly all actives have a fitted effect of over 35% in size
How it was run: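 Agonist mode: compounds at 15 concentrations, in triplicate, went onto calcium dye-loaded GnRHR-HEK293 cells. Intracellular calcium was then followed as 480/540 nm fluorescence at 1 s intervals over 3 min.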

[4] = biological target: KiSS-1 receptor (Homo sapiens) (UniProt Q969F8); test: Human kisspeptin (KISS1R) small molecule agonists, calcium flux assay in KISS1R-HEK293 cells (AID 1920064; active = well fitted curve in the direction sought with a large enough effect in the repeat runs; an effect the other way counts as inactive or inconclusive)
How it was run: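 Agonist mode: intracellular calcium rise tracked at 1 s intervals over 3 min (480/540 nm) immediately after compound addition to dye-loaded KISS1R-HEK293 stable cells. Each compound tested at 15 concentrations in triplicate.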

[5] = G protein-coupled receptor (GPCR) small molecule agonists, calcium flux assay: HEK293 wild type cell line counter screen (AID 1920065)
How it was run: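 Calcium flux counter screen: compound added in agonist mode at 15 concentrations in triplicate to dye-loaded parental HEK293 cells. Fluorescence (480/540) read kinetically for 3 min; ATP served as positive control.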

[6] = p53 small molecule agonists, cell-based qHTS assay with human liver microsomes (AID 1963577);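 also: p53 response element beta-lactamase reporter cells with liver microsomes plus NADPH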
How it was run: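 In this qHTS, p53 response-element beta-lactamase cells receive test compound together with a microsome/NADPH activating system (0.5 mg/mL final each) and are incubated 16 h at 37 C before LiveBLAzer fluorescence detection.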

[7] = p53 small molecule agonists, cell-based qHTS assay with rat liver microsomes (AID 1963578)
How it was run: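 Agonist mode in p53RE-bla reporter cells, with compounds co-incubated 16 h at 37 C alongside 0.5 mg/mL rat liver microsomes and 0.5 mg/mL NADPH (final), followed by a 2 h LiveBLAzer detection step.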

[8] = p53 small molecule agonists, cell-based qHTS assay with human liver microsomes: qHTS cell viability counter screen (AID 1963579); also: nearly all actives have a fitted effect of over 45% in size
How it was run: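 Metabolically activated exposure: compounds, human liver microsomes and NADPH (0.5 mg/mL final apiece) were added to p53RE-bla cells seeded 5 h earlier, left 16 h at 37 C, and then assessed for viability by CellTiter-Glo luminescence.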

[9] = p53 small molecule agonists, cell-based qHTS assay with rat liver microsomes: qHTS cell viability counter screen (AID 1963580); also: nearly all actives have a fitted effect of over 45% in size
How it was run: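 Luminescent ATP readout (CellTiter-Glo, 30 min at room temperature) reports viability of p53RE-bla HCT-116 cells after 16 h at 37 C with test compounds under metabolic activation by rat liver microsomes and NADPH at 0.5 mg/mL final each.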

[10] = p53 small molecule agonists, cell-based qHTS assay: qHTS cell viability counter screen (AID 1963581); also: nearly all actives have a fitted effect of over 45% in size
How it was run: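 Counter screen read by CellTiter-Glo luminescence (ATP content, 30 min at room temperature), run in the same wells as the beta-lactamase reporter read. HCT-116 p53RE-bla cells saw compounds for 16 h at 37 C.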

[11] = p53 small molecule agonists, cell-based qHTS assay (AID 1963582; active = well fitted activation curve with a large enough effect in the signal ratio in the repeat runs, not every such curve was filed as active; the % refers to the signal ratio)
How it was run: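 Read-out is beta-lactamase FRET fluorescence after 2 h at room temperature with LiveBLAzer B/G substrate. p53 response element-bla cells were treated 16 h at 37 C with compounds in DMSO, added 5 h after seeding.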

[12] = biological target: 5-hydroxytryptamine receptor 2A (Homo sapiens) (UniProt P28223); test: 5-hydroxytryptamine receptor 2A (HTR2A) small molecule antagonists, cell-based qHTS assay (AID 1963586); also: nearly all actives have a fitted effect of over 45% in size
How it was run: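 CHO cells stably expressing human HTR2A were plated for 18 h at 37 C, then loaded with calcium dye for 1 h. Compounds were preincubated 5 min at room temperature before DOI (4 nM solution) was added. Kinetic fluorescence was read for 3 min.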

[13] = biological target: Muscarinic acetylcholine receptor M1 (Homo sapiens) (UniProt P11229); test: Cholinergic receptor muscarinic 1 (CHRM1) small molecule antagonists, cell-based qHTS assay (AID 1963588); also: nearly all actives have a fitted effect of over 40% in size
How it was run: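 Compounds were tested at 15 concentrations in three independent runs. Dye-loaded CHRM1-CHO cells were exposed 5 min at room temperature before stimulation by acetylcholine added at 50nM. Intracellular calcium was read kinetically on FDSS for 3 min.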

[14] = biological target: Muscarinic acetylcholine receptor M1 (Homo sapiens) (UniProt P11229); test: Cholinergic receptor muscarinic 1 (CHRM1) small molecule agonists, cell-based qHTS assay (AID 1963589); also: nearly all actives have a fitted effect of over 35% in size
How it was run: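 Agonist-mode calcium-flux screen: compounds at 15 concentrations, three independent runs, were pin-transferred onto dye-loaded human CHRM1-CHO cells. Fluorescence was then recorded kinetically every second over minutes.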

[15] = cAMP Responsive Elements (CRE) small molecule agonists, cell-based qHTS assay (AID 1963590)
How it was run: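 Agonist mode: compound added to CRE-bla HEK 293T cells (2,000/well, 18 h after plating) for 3 h at 37 C/5% CO2. Reporter activity detected via FRET beta-lactamase substrate, 2 h room-temperature loading.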

[16] = cAMP Responsive Elements (CRE) small molecule antagonists, cell-based qHTS assay (AID 1963591; active = well fitted inhibition curve with a large enough effect in the signal ratio in the repeat runs, not every such curve was filed as active; the % refers to the signal ratio)
How it was run: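 Antagonist mode: compounds are added alongside the adenylyl cyclase activator NKH477 (0.25 uM final) to CRE-bla HEK293T cells for 3 h. LiveBLAzer FRET substrate, 2 h at room temperature, reports bla expression.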

[17] = biological target: Beta-2 adrenergic receptor (Homo sapiens) (UniProt P07550); test: Adrenergic beta2 receptor (ADRB2) small molecule antagonists, cell-based qHTS assay (AID 1963592); also: series mostly up to about 92 µM; nearly all actives have a fitted effect of over 50% in size
How it was run: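 Assay format: CHO-ADRB2 cells, 18-20hr seeding at 37C/5% CO2, then compound plus 1nM isoproterenol agonist mix for 0.5hr RT. Homogeneous time-resolved fluorescence cAMP detection after 1hr, expressed as 665/615 nm ratio.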

[18] = biological target: D(2) dopamine receptor (Homo sapiens) (UniProt P14416); test: Dopamine D2 receptor (DRD2) small molecule agonists, cell-based qHTS assay (AID 1963594); also: nearly all actives have a fitted effect of over 35% in size
How it was run: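 HEK293 cells stably expressing DRD2 were cultured 24 h at 37 C, then given Ro20-1724 (0.1 mM final) and compounds for 10 min at room temperature. NKH477 (200nM) was then added for 30 min. cAMP was read by HTRF.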

[19] = biological target: D(2) dopamine receptor (Homo sapiens) (UniProt P14416); test: Dopamine D2 receptor (DRD2) small molecule antagonists, cell-based qHTS assay (AID 1963595; active = well fitted inhibition curve with a large enough effect in the signal ratio in the repeat runs, with a control signal flat; the % refers to the signal ratio)
How it was run: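 Cells were plated and grown for 24 h at 37 °C. Ro20-1724 (0.1 mM final) went in first, then compound for 10 min. NKH477 (200 nM) with quinpirole (12 nM) followed for 30 min at RT, then HTRF detection reagents for 1 h.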

[20] = biological target: 5-hydroxytryptamine receptor 2A (Homo sapiens) (UniProt P28223); test: 5-hydroxytryptamine receptor 2A (HTR2A) small molecule agonists, cell-based qHTS assay (AID 1963587); also: nearly all actives have a fitted effect of over 30% in size
How it was run: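 HTR2A-CHO cells, plated 18 h at 37 C/5% CO2, dye-loaded 1 h at 37 C; compounds in DMSO added by pin tool (agonist mode). Intracellular calcium flux read as kinetic fluorescence on FDSS over 2 min at 1 s intervals.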

Sequence of Muscarinic acetylcholine receptor M1 (Homo sapiens) (P11229 whole entry, looked up): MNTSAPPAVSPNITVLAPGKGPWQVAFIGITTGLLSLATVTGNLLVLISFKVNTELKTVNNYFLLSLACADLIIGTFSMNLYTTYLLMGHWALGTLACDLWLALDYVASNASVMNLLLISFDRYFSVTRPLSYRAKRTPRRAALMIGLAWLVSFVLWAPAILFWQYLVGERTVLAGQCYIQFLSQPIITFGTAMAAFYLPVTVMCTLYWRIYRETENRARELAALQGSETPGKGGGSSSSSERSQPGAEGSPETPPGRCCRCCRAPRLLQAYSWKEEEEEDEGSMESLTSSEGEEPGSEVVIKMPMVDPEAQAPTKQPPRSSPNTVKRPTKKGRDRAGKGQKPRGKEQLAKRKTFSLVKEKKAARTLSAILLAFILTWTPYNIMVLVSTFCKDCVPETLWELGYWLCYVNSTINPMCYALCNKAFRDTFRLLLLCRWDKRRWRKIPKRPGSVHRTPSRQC
Sequence of D(2) dopamine receptor (Homo sapiens) (P14416 whole entry, looked up): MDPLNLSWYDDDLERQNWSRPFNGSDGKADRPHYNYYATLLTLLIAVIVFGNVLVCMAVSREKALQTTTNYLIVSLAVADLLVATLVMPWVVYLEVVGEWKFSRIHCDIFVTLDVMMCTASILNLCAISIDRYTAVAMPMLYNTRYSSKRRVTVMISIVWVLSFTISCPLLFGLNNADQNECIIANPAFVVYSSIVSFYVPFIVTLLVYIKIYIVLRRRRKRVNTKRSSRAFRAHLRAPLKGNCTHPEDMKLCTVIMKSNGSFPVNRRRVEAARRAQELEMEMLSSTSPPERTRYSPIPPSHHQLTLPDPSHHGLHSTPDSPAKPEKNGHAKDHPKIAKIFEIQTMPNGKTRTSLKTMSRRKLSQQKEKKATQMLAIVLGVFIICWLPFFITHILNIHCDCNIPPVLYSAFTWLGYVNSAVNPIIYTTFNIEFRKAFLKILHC
Sequence of KiSS-1 receptor (Homo sapiens) (Q969F8 whole entry, looked up): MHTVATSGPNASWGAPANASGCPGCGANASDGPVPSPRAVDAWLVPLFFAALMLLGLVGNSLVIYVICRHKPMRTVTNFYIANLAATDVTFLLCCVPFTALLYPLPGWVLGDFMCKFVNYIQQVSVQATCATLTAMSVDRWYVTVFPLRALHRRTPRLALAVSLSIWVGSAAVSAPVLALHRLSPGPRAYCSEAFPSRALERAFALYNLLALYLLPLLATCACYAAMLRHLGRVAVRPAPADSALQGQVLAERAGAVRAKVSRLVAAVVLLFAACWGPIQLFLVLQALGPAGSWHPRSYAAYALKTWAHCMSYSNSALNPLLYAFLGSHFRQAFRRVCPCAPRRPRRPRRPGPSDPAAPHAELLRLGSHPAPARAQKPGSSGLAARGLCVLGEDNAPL
Sequence of Beta-2 adrenergic receptor (Homo sapiens) (P07550 whole entry, looked up): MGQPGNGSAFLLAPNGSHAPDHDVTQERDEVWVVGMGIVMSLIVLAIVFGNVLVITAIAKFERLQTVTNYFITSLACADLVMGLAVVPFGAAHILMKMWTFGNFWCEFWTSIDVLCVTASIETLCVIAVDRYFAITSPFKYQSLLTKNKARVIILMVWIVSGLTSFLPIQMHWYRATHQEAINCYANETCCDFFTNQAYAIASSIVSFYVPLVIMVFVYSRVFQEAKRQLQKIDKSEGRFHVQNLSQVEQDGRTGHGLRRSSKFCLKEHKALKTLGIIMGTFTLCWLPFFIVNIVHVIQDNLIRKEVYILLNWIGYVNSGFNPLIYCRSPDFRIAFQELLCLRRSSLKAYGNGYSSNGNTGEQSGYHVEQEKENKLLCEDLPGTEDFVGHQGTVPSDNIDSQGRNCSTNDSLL
Sequence of Gonadotropin-releasing hormone receptor (Homo sapiens) (P30968 whole entry, looked up): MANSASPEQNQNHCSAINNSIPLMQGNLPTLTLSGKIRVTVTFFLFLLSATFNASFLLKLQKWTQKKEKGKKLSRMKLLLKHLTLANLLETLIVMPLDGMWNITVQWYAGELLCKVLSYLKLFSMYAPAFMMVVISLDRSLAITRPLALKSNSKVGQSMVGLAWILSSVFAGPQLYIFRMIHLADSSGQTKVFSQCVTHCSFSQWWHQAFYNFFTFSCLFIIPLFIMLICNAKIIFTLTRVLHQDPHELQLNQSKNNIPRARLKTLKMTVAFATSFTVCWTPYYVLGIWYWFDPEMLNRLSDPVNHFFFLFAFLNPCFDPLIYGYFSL
Sequence of 5-hydroxytryptamine receptor 2A (Homo sapiens) (P28223 whole entry, looked up): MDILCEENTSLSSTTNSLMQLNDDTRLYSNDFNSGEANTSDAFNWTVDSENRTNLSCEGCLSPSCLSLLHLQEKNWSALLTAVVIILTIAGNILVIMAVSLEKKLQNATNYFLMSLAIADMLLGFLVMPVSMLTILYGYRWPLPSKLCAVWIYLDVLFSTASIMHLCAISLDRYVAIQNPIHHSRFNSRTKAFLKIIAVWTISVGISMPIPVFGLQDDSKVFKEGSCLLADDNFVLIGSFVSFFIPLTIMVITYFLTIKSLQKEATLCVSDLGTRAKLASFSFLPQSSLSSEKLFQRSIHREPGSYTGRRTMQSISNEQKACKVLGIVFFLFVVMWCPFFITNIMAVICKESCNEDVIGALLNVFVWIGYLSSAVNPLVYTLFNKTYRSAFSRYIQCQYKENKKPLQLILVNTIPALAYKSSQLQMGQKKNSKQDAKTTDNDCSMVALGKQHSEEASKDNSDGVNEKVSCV

Structure (SMILES) | Potency [1] | Potency [2] | Potency [3] | Potency [4] | Potency [5] | Potency [6] | Potency [7] | Potency [8] | Potency [9] | Potency [10] | Potency [11] | Potency [12] | Potency [13] | Potency [14] | Potency [15] | Potency [16] | Potency [17] | Potency [18] | Potency [19] | Potency [20]
ClC(Cl)(Cl)C(Cl)(Cl)Cl | inactive | inactive | inactive | inactive | inactive | inactive | inactive | inactive | inactive | inactive | inactive | inactive | inactive | inactive | inactive | inactive | inactive | inactive | inactive | 
N#Cc1cccc(C#N)c1 | inactive | inactive | inactive | inactive | inactive | inactive | inactive | inactive | inactive | inactive | inactive | inactive | inactive |  | inactive | inactive | inactive | inactive | inactive | 
C=CCOCC1CO1 (stereo not given) | inactive | inactive | inactive | inactive | inactive | inactive | inactive | inactive | inactive | inactive | inactive |  | inactive | inactive | inactive | inactive | inactive |  | inactive | inactive
CC(COc1ccc(Oc2ccccc2)cc1)Oc1ccccn1 (stereo not given) | inactive | 17.2 µM (active) | inactive | inactive | inactive | inactive | inactive | inactive | inactive | inactive | inactive |  |  | inactive | inactive | inactive | inactive | inactive | inactive | inactive
N#CN=C(N)N | inactive | inactive | inactive | inactive | inactive | inactive | inactive | inactive | inactive | inactive | inactive | inactive | inactive | inactive | inactive |  | inactive | inactive | inactive | 
CC(C)c1cccc(C(C)C)c1O | inactive | inactive | inactive | inactive | inactive | inactive | inactive | inactive | inactive | inactive | inactive |  |  |  | inactive | inactive | inactive | inactive | inactive | 
O=P1(N(CCCl)CCCl)NCCCO1 (stereo not given) | inactive | inactive | inactive | inactive | inactive | inactive | inactive | inactive | inactive | inactive | inactive |  |  |  | inactive | inactive | inactive | inactive | inactive | 
NNC(=S)NN | 6.28 µM (active) and 30.6 µM (active) | 2.5 µM (active) | inactive | inactive | inactive | inactive | inactive | inactive | inactive | inactive | inactive |  |  | inactive | inactive | inactive | inactive | inactive | inactive | inactive
O=C(O)CCCc1ccc(N(CCCl)CCCl)cc1 | inactive | inactive | inactive | inactive | inactive | inactive | inactive | inactive | inactive | inactive | inactive |  |  |  | inactive |  | inactive | inactive | inactive | 
C=CC(N)=O | inactive | inactive | inactive | inactive | inactive | inactive | inactive | inactive | inactive | inactive | inactive |  |  |  | inactive | inactive | inactive | inactive | inactive | 
O=S(=O)(c1ccccc1)c1ccccc1 | inactive | inactive | inactive | inactive | inactive | inactive | inactive | inactive | inactive | inactive | inactive |  | inactive | inactive | inactive | inactive | inactive |  | inactive | inactive
Cc1ccc(N=CN(C)C=Nc2ccc(C)cc2C)c(C)c1 | 61.4 µM (active) and inactive | inactive | inactive | inactive | inactive | inactive | inactive | inactive | inactive | inactive | inactive |  |  |  | inactive | inactive | inactive | inactive | inactive | 
O=C(O)CC(O)(CC(=O)O)C(=O)O | inactive | inactive | inactive | inactive | inactive | inactive | inactive | inactive | inactive | inactive | inactive |  |  |  | inactive | inactive | inactive |  | inactive | 
O=S(=O)(c1ccc(O)cc1)c1ccc(O)cc1 | inactive | inactive | inactive | inactive | inactive | inactive | inactive | inactive | inactive | inactive | inactive |  | inactive | inactive | inactive | inactive | inactive | inactive |  | inactive
c1ccc2c(c1)Nc1ccccc1S2 | inactive | 61.1 µM (active) and inactive | inactive | inactive | inactive | inactive | inactive | inactive | inactive | inactive | inactive |  |  |  | inactive | inactive | inactive | inactive | inactive | 
